Out of some 360,000 compounds screened, about 16,000 (4.4%) were called active. Entries that show only a call come without a potency. Roughly 9% stayed inconclusive and do not appear here. The call rests on the fitted dose curve; in most records, active means well fitted inhibition curve with a large enough effect; inconclusive means small, poorly fitted or top-dose-only effect; inactive means no such curve, though single readings can be large or run the other way. For the sample, actives were picked, then their nearest neighbours and some compounds at random.
Target: Bromodomain adjacent to zinc finger domain protein 2B (Homo sapiens) (UniProt Q9UIF8)
Assay: qHTS Assay for Inhibitors of BAZ2B; further: nearly all actives have a fitted effect of over 60% in size
Conditions: AlphaScreen BAZ2B-H3K14Ac peptide displacement; series mostly up to 114 µM
Outline: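 Inhibition is scored as reduced AlphaScreen emission. The BAZ2B/b-H3(5-23)K14Ac complex (50 nM each) in PBS pH 7.4, 0.01% Tween-20 meets compound (up to 110 uM) for 30 min at RT before bead addition.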
Potency means the concentration at half of the fitted maximal effect.

Sequence of Bromodomain adjacent to zinc finger domain protein 2B (Homo sapiens) (Q9UIF8 whole entry, looked up, the tested form may be a part): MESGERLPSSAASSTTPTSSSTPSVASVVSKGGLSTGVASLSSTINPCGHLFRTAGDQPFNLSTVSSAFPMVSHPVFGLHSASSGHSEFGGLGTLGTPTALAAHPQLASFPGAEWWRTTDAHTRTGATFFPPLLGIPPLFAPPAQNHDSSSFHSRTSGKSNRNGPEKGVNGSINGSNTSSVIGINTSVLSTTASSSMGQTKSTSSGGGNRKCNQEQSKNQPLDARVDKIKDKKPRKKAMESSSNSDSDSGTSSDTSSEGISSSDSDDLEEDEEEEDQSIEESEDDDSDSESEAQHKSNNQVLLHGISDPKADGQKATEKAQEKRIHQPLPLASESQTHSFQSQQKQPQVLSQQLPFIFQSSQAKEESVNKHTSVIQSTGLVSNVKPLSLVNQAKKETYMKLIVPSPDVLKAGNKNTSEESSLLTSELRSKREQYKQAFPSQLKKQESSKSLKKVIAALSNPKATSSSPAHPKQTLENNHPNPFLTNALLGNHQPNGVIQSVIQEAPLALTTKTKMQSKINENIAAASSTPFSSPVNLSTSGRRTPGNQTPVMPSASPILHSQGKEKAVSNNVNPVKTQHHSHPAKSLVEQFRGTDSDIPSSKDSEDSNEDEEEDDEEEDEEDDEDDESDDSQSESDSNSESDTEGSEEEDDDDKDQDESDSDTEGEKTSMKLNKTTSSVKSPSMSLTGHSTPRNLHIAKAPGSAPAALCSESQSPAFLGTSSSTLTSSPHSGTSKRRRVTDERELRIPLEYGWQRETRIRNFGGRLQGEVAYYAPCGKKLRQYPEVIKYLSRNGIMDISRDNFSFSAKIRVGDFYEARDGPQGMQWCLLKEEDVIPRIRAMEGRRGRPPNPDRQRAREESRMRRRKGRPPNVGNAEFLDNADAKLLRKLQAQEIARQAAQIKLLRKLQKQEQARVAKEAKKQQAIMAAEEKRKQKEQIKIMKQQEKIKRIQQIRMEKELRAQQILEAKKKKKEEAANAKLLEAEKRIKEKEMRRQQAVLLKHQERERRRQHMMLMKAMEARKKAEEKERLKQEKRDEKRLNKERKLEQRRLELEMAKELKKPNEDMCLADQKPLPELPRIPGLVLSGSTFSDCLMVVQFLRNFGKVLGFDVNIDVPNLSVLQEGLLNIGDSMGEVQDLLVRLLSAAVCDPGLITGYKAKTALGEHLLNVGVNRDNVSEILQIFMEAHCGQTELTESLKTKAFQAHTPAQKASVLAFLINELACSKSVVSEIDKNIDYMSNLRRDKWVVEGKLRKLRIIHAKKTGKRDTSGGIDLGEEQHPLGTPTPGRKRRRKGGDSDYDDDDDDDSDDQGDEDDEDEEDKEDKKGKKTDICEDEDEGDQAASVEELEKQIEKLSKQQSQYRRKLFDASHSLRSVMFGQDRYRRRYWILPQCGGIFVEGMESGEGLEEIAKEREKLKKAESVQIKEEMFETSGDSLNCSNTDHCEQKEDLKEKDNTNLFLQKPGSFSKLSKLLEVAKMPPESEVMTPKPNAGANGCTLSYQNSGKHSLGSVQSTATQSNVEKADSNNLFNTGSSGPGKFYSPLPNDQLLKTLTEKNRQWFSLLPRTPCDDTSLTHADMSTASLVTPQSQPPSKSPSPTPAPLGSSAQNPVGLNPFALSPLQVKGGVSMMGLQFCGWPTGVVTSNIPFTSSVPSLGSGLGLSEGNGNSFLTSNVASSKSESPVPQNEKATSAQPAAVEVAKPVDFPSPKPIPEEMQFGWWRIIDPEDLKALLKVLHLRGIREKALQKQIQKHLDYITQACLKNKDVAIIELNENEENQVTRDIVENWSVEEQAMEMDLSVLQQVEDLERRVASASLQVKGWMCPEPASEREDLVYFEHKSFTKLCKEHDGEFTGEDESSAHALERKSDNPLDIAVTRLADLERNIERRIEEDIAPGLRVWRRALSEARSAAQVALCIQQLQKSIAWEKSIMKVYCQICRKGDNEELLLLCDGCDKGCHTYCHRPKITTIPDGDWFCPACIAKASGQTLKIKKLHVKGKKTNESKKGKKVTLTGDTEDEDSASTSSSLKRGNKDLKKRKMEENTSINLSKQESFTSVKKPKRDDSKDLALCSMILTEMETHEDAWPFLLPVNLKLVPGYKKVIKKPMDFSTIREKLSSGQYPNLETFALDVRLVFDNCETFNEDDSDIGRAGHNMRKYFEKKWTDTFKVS

| Compound | Potency |
| --- | --- |
| Nc1ccc(C(=O)Nc2ccccc2N)cc1 | inactive |
| CC1CCN(S(=O)(=O)c2ccc3c(ccn3CC(=O)O)c2)CC1 | inactive |
| COc1ccc(CC(=O)N2CC(=O)Nc3ccc(Br)cc3C2c2ccc(F)cc2)cc1OC (stereo unspecified) | inactive |
| Cc1cc(/C=C2/SC(=O)N(CC(=O)N3CCCC3)C2=O)c(C)n1C | inactive |
| COc1ccc(S(=O)(=O)/N=C2\C=C(NS(=O)(=O)c3ccccc3)C(=O)c3ccccc32)cc1 | 10 µM (active) |
| Nc1ccc(-c2sc(N)nc2-c2ccccc2)cc1 | 50.1 µM (active) |
| COc1ccccc1CNC(=O)C(Cc1ccccc1)NS(=O)(=O)c1ccc2c(c1)oc(=O)n2C (stereo unspecified) | inactive |
| OC(c1nnc(-c2ccccc2)o1)c1cccs1 (stereo unspecified) | inactive |
| COc1ccc(Cn2c(=S)[nH]c3cc(C(=O)NCCCN4CCOCC4)ccc3c2=O)cc1 | inactive |
| Cc1oc(-c2ccccc2F)nc1CS(=O)CC(=O)NCCN1CCCCC1C (stereo unspecified) | inactive |
| Cc1nnc(SCC(=O)NCc2ccccc2Cl)c2nn(-c3ccccc3)c(C)c12 | inactive |
| COc1cccc2c1cc1c(=O)n(CC(=O)N3CCN(c4ccccc4)CC3)nc(C)n12 | inactive |
| c1ccc(COc2ccccc2CNCc2cccnc2)cc1 | inactive |
| Cn1c(=O)c2c(nc(SCC(=O)Nc3ccc(F)cc3)n2Cc2ccccc2)n(C)c1=O | inactive |
| Cc1cccc(C)c1-n1ncc(C(=O)NCCCN2CCCCC2)c1C1CCN(C(=O)OC(C)(C)C)CC1 | inactive |
| OC(C#CCN1CCOCC1)(c1ccccc1)C1CCCCC1 (stereo unspecified) | inactive |
| CCOc1ccc(N2CC(C)Cn3c2nc2c3c(=O)n(Cc3c(F)cccc3Cl)c(=O)n2C)cc1 (stereo unspecified) | inactive |
| CCOC(=O)c1c(NC(C)=O)c2c3c(sc2n1Cc1c(C)cc(C)cc1C)CCCC3 | inactive |
| CCOc1ccccc1C(=O)NCc1ccc2c(c1)CCN2C(=O)c1ccc(F)cc1 | inactive |
| Cc1ccc(Cn2c(=O)n(-c3ccc(C)cc3)c(=O)c3c2c2cc(C)ccc2n3C)cc1 | inactive |
| COc1ccccc1NC(=O)CSC1=Nc2ccccc2C2=NC(CC(=O)NCc3cccs3)C(=O)N12 (stereo unspecified) | inactive |
| O=C(CSc1nc2c(c(=O)[nH]1)CN(Cc1ccc(F)cc1)CC2)Nc1ccccc1Cl | inactive |
| CCc1ccc(CNC(=O)C2CCN(c3nn4cc(-c5ccc(F)cc5)nc4s3)CC2)cc1 | inactive |

| Compound | Potency |
| --- | --- |
| O=[N+]([O-])c1c(NCCO)cc(Sc2nc3ccccc3s2)c2nonc12 | inactive |
| Cc1ccc(OCc2nc(C#N)c(N3CCCC3)o2)cc1 | inactive |
| Cc1nnc(SCC(=O)Nn2cnnc2)s1 | inactive |
| O=C(Cn1c(=O)n(-c2ccc(F)cc2)c(=O)c2sccc21)Nc1cccc(C(F)(F)F)c1 | inactive |
| CC1CN(C(=O)N2CCC(C(=O)NCc3ccco3)CC2)c2cc(Cl)ccc2O1 (stereo unspecified) | inactive |
| Cc1ccc(-n2nc3c(=O)n(C(C)C(=O)NCc4ccc5c(c4)OCO5)nc(C)c3c2C)cc1 (stereo unspecified) | 79.4 µM (active) |
| CN1CCN(CCCCOc2cccc3ccccc23)CC1 | inactive |
| CCOc1ccccc1N1CCN(C(=O)c2ccc3[nH]c(C)c(C)c3c2)CC1 | 44.7 µM (active) |
| COc1ccc(OC)c2[nH]c(=O)c(CCNC(=O)C(C)(C)C)cc12 | inactive |
| COc1cccc(NC(=O)CN2CCN(c3nc(-c4cccc(OC)c4)cs3)CC2)c1 | inactive |
| CCOc1cccc(CNC(=O)c2ccc(N3CCCC3)c(NC(=O)Nc3ccccc3CC)c2)c1 | inactive |
| CCOc1cc(-c2nnc(SCC(=O)NC3CCCCC3)nc2-c2ccc(OC)c(OCC)c2)ccc1OC | 79.4 µM (active) |
| Cc1ccc(C)c(N2CCN(C(=O)CN3C(=O)COc4ccc(S(=O)(=O)N5CCCCCC5)cc43)CC2)c1 | inactive |
| COc1ccc(-c2nc(C)c(CCNC(=O)c3ccc(C(F)(F)F)cc3)s2)cc1OC | inactive |
| CCOC(=O)c1c(NC(=O)CSc2nnc(Cc3csc(N)n3)n2C)sc(C)c1C | 12.6 µM (active) |
| COc1ccccc1N1CCN(C(CNC(=O)C(=O)NCc2ccc(C)cc2)c2cccnc2)CC1 (stereo unspecified) | inactive |
| Cc1ccsc1CN(C(=O)c1oc2ccc(Br)cc2c1C)C1CCS(=O)(=O)C1 (stereo unspecified) | inactive |
| COc1ccccc1OCCCn1c(-c2ccc(Cl)cc2)nc2ccccc2c1=O | inactive |
| COc1ccc(C)cc1Nc1nc(-c2c(C)[nH]c3ccccc23)cs1 | 50.1 µM (active) |
| COc1cccc(-c2nn(-c3ccccc3)cc2/C=C(\C#N)C(=O)NCCCn2ccnc2)c1 | 50.1 µM (active) |
| Cc1onc(C(=O)NN)c1-c1csc(COc2ccccc2)n1 | inactive |
| O=C(CN1CCSCC1)N/N=C/c1ccc(F)cc1 | 50.1 µM (active) |
| CN(c1cccc(NC(=O)Nc2ccc(Cl)cc2)c1)S(C)(=O)=O | inactive |

| Compound | Potency |
| --- | --- |
| COc1ccc(-c2nnc(SCC(=O)Nc3ccccc3C)o2)cc1OC | inactive |
| O=S(=O)(c1ccccc1)c1nc(-c2ccccc2F)oc1NCc1cccnc1 | inactive |
| Cc1nc2ccc(S(=O)(=O)N(CC(=O)Nc3ccc(F)cc3)Cc3ccccc3)cc2s1 | inactive |
| Cc1ccc(-c2cn3c(n2)sc2cc(C(=O)NCCCc4ccccc4)ccc23)cc1 | inactive |
| O=[N+]([O-])c1ccc(N2CCN(CC(O)COc3ccccc3)CC2)cc1 (stereo unspecified) | inactive |
| Fc1ccccc1OCCCCn1cncn1 | inactive |
| CC1CC(C)CN(CC(=O)Nc2ccc(S(N)(=O)=O)cc2)C1 (stereo unspecified) | inactive |
| Brc1ccc(-c2csc(N/N=C/c3ccc4c(c3)OCO4)n2)cc1 | inactive |
| CN(C(=O)CSc1nc2ccc(NC(=O)COc3ccccc3)cc2s1)c1ccccc1 | inactive |
| Cc1cccc(N2CCN(C(=O)c3ccc4c(c3)CCN4S(=O)(=O)c3ccccc3)CC2)c1C | inactive |
| C/C(=N\NC(=O)c1ccccc1F)c1ccccn1 | 20 µM (active) |
| CN(C)/N=C/c1cc(Cl)cc([N+](=O)[O-])c1O | 44.7 µM (active) |
| Cc1noc2ncnc(NCc3ccccc3Cl)c12 | inactive |
| CC(=O)c1cc(-c2ccccc2)n(CC(=O)NC2CCCCC2)c1C | inactive |
| O=[N+]([O-])c1cccc(/C=N/Nc2ncc(Br)cn2)c1 | inactive |
| Cc1ccc2nc(N3CCN(c4cccc(Cl)c4)CC3)c3nnnn3c2c1 | inactive |
| O=C(CN1CCCCCC1)NCCN1C(=O)S/C(=C\c2ccccc2Cl)C1=O | inactive |
| COc1cc(/C=C2/C(=O)NN(c3ccc(F)cc3)C2=O)cc([N+](=O)[O-])c1O | 39.8 µM (active) |
| CCc1ccc(C(=O)CC2(O)C(=O)N(CCc3ccccc3)c3ccc(Br)cc32)cc1 (stereo unspecified) | inactive |
| CCCCN(CC)CCCNC(=O)c1nn(C)c2c1CSc1ccccc1-2 | inactive |
| COc1ccc2sc(-c3ccc(N(C)C)cc3)c(C#CCO)c2c1 | 89.1 µM (active) |
| Cc1oc2ccc(O)c(CN3CCOCC3)c2c1C(=O)Nc1cccc(Cl)c1C | inactive |
| CCC1=Nc2cc(C(=O)NCC(C)c3ccccc3)ccc2Sc2ccc(C)cc21 (stereo unspecified) | inactive |

| Compound | Potency |
| --- | --- |
| COc1ccccc1CNS(=O)(=O)c1cc(Br)cc2c1N(C(C)=O)C(C)C2 (stereo unspecified) | inactive |
| CCN(CC)c1nn2c(=O)c(C(=O)NCCc3ccccc3)cnc2s1 | inactive |
| CCOC(=O)Nc1ccc2c(c1)N(C(=O)CN1CCN3CCCC3C1)c1ccccc1CC2 (stereo unspecified) | 70.8 µM (active) |
| COc1ccc(NCc2nnc(SCc3ccccc3)n2-c2ccc(OC)cc2)cc1 | 50.1 µM (active) |
| COc1cccc(CNC(=O)CCc2nc(-c3ccc(C)cc3)no2)c1 | inactive |
| Cc1nn(CC(=O)NCCc2ccccc2)c(=O)c2c1sc1ccccc12 | inactive |
| O=C(Nc1ncccc1O)c1ccc(C(=O)c2ccccc2)cc1 | inactive |
| CCN(CC)CCOCCOc1ccc(Cl)c2ccccc12 | 79.4 µM (active) |
| CN(C)S(=O)(=O)N1CCN(c2ccc([N+](=O)[O-])cc2)CC1 | inactive |
| O=C(c1cccc(Cl)c1)N1CCN(CCc2ccncc2)CC1 | inactive |
| CCOc1ccccc1NC(=O)CN1CCN(S(=O)(=O)c2ccc(Br)cc2)CC1 | inactive |
| COc1ccc(NC(=O)N2CCC(Cc3ccccc3)CC2)cc1 | inactive |
| Cc1cccc(C(=O)Nc2ccc(S(=O)(=O)N3CCCCC3c3cccnc3)cc2)c1 (stereo unspecified) | inactive |
| CCN(CC)c1ccc(NC(=O)CN2C(=O)NC3(CCc4ccccc43)C2=O)cc1 (stereo unspecified) | inactive |
| CCc1nnc(NS(=O)(=O)c2ccc(NC(=S)NC(=O)/C=C/c3cccs3)cc2)s1 | 50.1 µM (active) |
| COc1ccc(CCNC(=O)CCCn2c(=O)c3ccccc3n(Cc3ccc(C)cc3)c2=O)cc1OC | inactive |
| COc1cc2c(cc1O)[C@H](Cc1ccc(Oc3cc(C[C@@H]4NCCc5cc(OC)c(O)cc54)ccc3O)cc1)NCC2 | 39.8 µM (active) |
| Cc1cn(C)c(CC(=O)NCc2ccccc2)c1C(=O)O | inactive |
| COc1ccc(OCCCn2c(C)nc3cc(C)c(C)cc32)cc1 | inactive |
| Cc1ccccc1Nc1nc(N)nc(CSc2ccccc2)n1 | inactive |
| CC(C)c1ccc(C(=O)NCCCc2ccccc2)cc1 | inactive |
| O=S(=O)(c1ccc(NC(=S)NN=C(C2CC2)C2CC2)cc1)N1CCOCC1 | inactive |
